Experimental data as given in the supplement of paper PMC5662767.
Structures can show the parent of a compound that is named as a salt.

Test system: Drosophila S2 cl14 SmoIP sensor cells
Assay: normalized SmoIP GFP fluorescence (untreated unstimulated = 0%, untreated Hh-stimulated = 100%); higher = more Smo activation sensor fluorescence
Details: compound concentration: 2 uM, 24 h
[1] = stimulation: Hh conditioned medium (+Hh)
[2] = stimulation: mock conditioned medium (-Hh)
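Further: flow cytometry read-out as median GFP intensity of gated cells, compounds added 30 min before Hh-conditioned or mock medium, mock-treated cells serving as unstimulated baseline.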

Row | SMILES | normalized SmoIP GFP fluorescence [1] [%] | normalized SmoIP GFP fluorescence [2] [%]
1 | C[C@@H](NCCc1ccc(O)cc1)[C@@H](O)c1ccc(O)cc1 [Ritodrine-hydrochloride-Yutopar] | 144 | -5.98
2 | Nc1ccccc1NC(=O)c1ccc(CNC(=O)OCc2cccnc2)cc1 | 203 | 6.74
3 | O=C(NCc1ccc(Oc2ccccc2)cc1)c1nc(-c2cc(Br)c(O)c(Br)c2)no1 [iowh032] | 117 | 20
4 | CCC(C)(Oc1ccc(C2(c3ccc(OC(C)(CC)C(=O)O)cc3)CCCCC2)cc1)C(=O)O (stereo not drawn) [clinofibrate] | 131 | -14.5
5 | Cc1nnc(C(C)C)n1C1C[C@H]2CC[C@@H](C1)N2CC[C@H](NC(=O)C1CCC(F)(F)CC1)c1ccccc1 (stereo in doubt) [Maraviroc] | 122 | -13.4
6 | CC(C)C[C@H](NC(=O)[C@H](CCc1ccccc1)NC(=O)CN1CCOCC1)C(=O)N[C@@H](Cc1ccccc1)C(=O)N[C@@H](CC(C)C)C(=O)[C@@]1(C)CO1 [carfilzomib-pr-171] | 80.7 | 5.7
7 | O=C(Nc1ccccc1Br)N[C@@H]1CCN(c2ccc(C(F)(F)F)cn2)C1 | 137 | -2.82
8 | N#Cc1ccc(C(c2ccc(C#N)cc2)n2cncn2)cc1 [Letrozole] | 98.8 | -1.88
9 | CC(C(O)c1ccc(O)cc1)N1CCC(Cc2ccccc2)CC1 (stereo not drawn) [ifenprodil-tartrate] | 103 | -5.15
10 | Cc1c(CN2CCN(C(=O)[C@H](C)O)CC2)sc2c(N3CCOCC3)nc(-c3cnc(N)nc3)nc12 | 69.8 | -4.35
11 | CNCc1ccc(-c2[nH]c3cc(F)cc4c3c2CCNC4=O)cc1 | 115 | 0.489
12 | NS(=O)(=O)c1ccc(NC(=O)Nc2ccc(F)cc2)cc1 | 101 | -3.05
13 | NC1(c2ccc(-c3nc4ccn5c(=O)[nH]nc5c4cc3-c3ccccc3)cc2)CCC1 | 102 | 16.8
14 | Cc1cc(Nc2cc(N3CCN(C)CC3)nc(/C=C/c3ccccc3)n2)n[nH]1 | 136 | 23.8
15 | COc1cc2ncnc(Sc3nnc(C)s3)c2cc1OC [sklb1002] | 107 | -0.491
16 | CC(C)NC[C@@H](C(=O)N1CCN(c2ncnc3c2[C@H](C)C[C@H]3O)CC1)c1ccc(Cl)cc1 | 103 | -1.12
17 | C[C@H](Cc1cc2c(c(C(N)=O)c1)N(CCCO)CC2)NCCOc1ccccc1OCC(F)(F)F [Silodosin(Rapaflo)] | 83.5 | -7.81
18 | CC#CCn1c(N2CCC[C@@H](N)C2)nc2c1c(=O)n(Cc1nc(C)c3ccccc3n1)c(=O)n2C [linagliptin-bi-1356] | 118 | -0.264
19 | COc1ccnc2[nH]cc(C(=O)C(=O)N3CCN(C(=O)c4ccccc4)C[C@H]3C)c12 | 142 | 15.4
20 | Cc1ccccc1C(C(=O)NC1CCCCC1)N(C(=O)Cn1ccnc1C)c1cccc(F)c1 (stereo not drawn) | 111 | -1.97
21 | O=C(/C=C/c1ccc(O)c(O)c1)OCCc1ccccc1 [caffeic-acid-phenethyl-ester] | 114 | 71.8
22 | CC[C@H](Nc1ncnc2[nH]cnc12)c1nc2cccc(F)c2c(=O)n1-c1ccccc1 | 126 | -12.7
23 | c1ccc(CC2=NCCN2)cc1 [tolazoline-hcl] | 103 | -1.74
24 | COc1ncc(-c2ccc3nccc(-c4ccnnc4)c3c2)cc1NS(=O)(=O)c1ccc(F)cc1F | 57.4 | -10.6
25 | O=C(O)C(O)Cc1ccc(O)c(O)c1 (stereo not drawn) [Sodium-Danshensu] | 93.6 | -2.82

Row | SMILES | normalized SmoIP GFP fluorescence [1] [%] | normalized SmoIP GFP fluorescence [2] [%]
26 | CN1CCC[C@@H]1CCO[C@](C)(c1ccccc1)c1ccc(Cl)cc1 [Clemastine-Fumarate] | 104 | 10.7
27 | N#CC1(c2ccc(NC(=O)c3cccnc3NCc3ccncc3)cc2)CCCC1 [Apatinib-YN968D1] | 96.7 | -1.34
28 | Cn1cc(-c2ccc3c(c2)CCN3C(=O)Cc2cccc(C(F)(F)F)c2)c2c(N)ncnc21 | 131 | 39.3
29 | C[C@H](NC(=O)[C@@H](O)c1cc(F)cc(F)c1)C(=O)N[C@@H]1C(=O)N(C)c2ccccc2-c2ccccc21 | 145 | 9.98
30 | Nc1ncnc2n[nH]c(Nc3ccc(F)cc3)c12 | 89.9 | 2.64
31 | COc1cc2ncnc(Nc3ccc(Cl)cc3F)c2cc1OC | 99.3 | -4.13
32 | CCCCOc1ccc(C(=O)Nc2ccc(F)cc2F)cc1 | 99.9 | -2.08
33 | CCCC(CCC)C(=O)O [Sodium-valproate] | 110 | -4.68
34 | CC(=O)Nc1ccc(C(=O)Nc2ccccc2N)cc1 [ci994-tacedinaline] | 129 | -4.13
35 | CCO[C@@H]1OC(=O)C[C@@H]1NC(=O)[C@@H]1CCCN1C(=O)[C@@H](NC(=O)c1ccc(N)c(Cl)c1)C(C)(C)C | 135 | -7.78
36 | CN(C)CC/C=C1/c2ccccc2Sc2ccc(Cl)cc21 [Chlorprothixene] | 106 | -0.378
37 | Cc1ccc(S(=O)(=O)OCC(=O)Nc2ccc(C(=O)O)c(O)c2)cc1 | 112 | -9.58
38 | C[C@@H](Oc1cc(-n2cnc3ccc(CN4CCN(C)CC4)cc32)sc1C(N)=O)c1ccccc1C(F)(F)F | 113 | 17.7
39 | COc1cc(N2CCC(N3CCN(C)CC3)CC2)ccc1Nc1ncc(Cl)c(Nc2ccccc2S(=O)(=O)C(C)C)n1 | 109 | 10.2
40 | CCCC(=O)OCOC(=O)C1=C(C)NC(C)=C(C(=O)OC)C1c1cccc(Cl)c1Cl (stereo not drawn) [cleviprex-clevidipine] | 119 | -12.9
41 | Cn1cc(CNCC2CCN(c3ncc(C(=O)NO)cn3)CC2)c2ccccc21 | 268 | 60.6
42 | CC[C@H](CO)Nc1nc(NCc2ccccc2)c2ncn(C(C)C)c2n1 [Roscovitine] | 121 | 5.12
43 | C=CCc1ccc(O)c(-c2ccc(O)c(CC=C)c2)c1 [Honokiol] | 104 | -9.22
44 | COc1ccc2cccc(CCNC(C)=O)c2c1 [Agomelatine] | 102 | 5.66
45 | CS(=O)(=O)Nc1ccc([N+](=O)[O-])cc1Oc1ccccc1 [nimesulide] | 109 | -4.35
46 | COc1cc2ncnc(Nc3ccc(F)c(Cl)c3)c2cc1NC(=O)/C=C/CN1CCCCC1 | 163 | 12.5
47 | Cc1nccn1CC1CCc2c(c3ccccc3n2C)C1=O (stereo not drawn) [Ondansetron-hydrochloride] | 109 | -2.96
48 | O=C(O)c1cc2cccc([N+](=O)[O-])c2[nH]1 | 136 | 24.3
49 | CCN1CCN(Cc2ccc(Nc3ncc(F)c(-c4cc(F)c5nc(C)n(C(C)C)c5c4)n3)nc2)CC1 | 158 | 50.1
50 | CC(C)CCN1c2nc(Nc3cc(F)c(O)c(F)c3)ncc2N(C)C(=O)C1C (stereo not drawn) | 144 | 1.61

Row | SMILES | normalized SmoIP GFP fluorescence [1] [%] | normalized SmoIP GFP fluorescence [2] [%]
51 | O=S(=O)(c1cccc2cnccc12)N1CCCNCC1 [Fasudil-HCl(HA-1077)] | 97 | -3.93
52 | Cc1cnc(-c2cc(N3CCN(C(=O)CCS(C)(=O)=O)CC3)ncc2Cl)c(C)c1 | 102 | -1.63
53 | COCC(=O)NC/C=C/c1ccc2ncnc(Nc3ccc(Oc4ccc(C)nc4)c(C)c3)c2c1 | 71.1 | 2.43
54 | CC(C)C[C@H](NC(=O)CNC(=O)c1cc(Cl)ccc1Cl)B(O)O | 82.1 | 26
55 | C[N+]1(C)[C@@H]2C[C@@H](OC(=O)C(O)(c3cccs3)c3cccs3)C[C@H]1[C@@H]1O[C@@H]12 [Tiotropium-Bromide-hydrate] | 114 | 0.334
56 | CN1CCN(C(c2ccccc2)c2ccccc2)CC1 [cyclizine-2hcl] | 104 | -5.15
57 | CO[C@@H](C(=O)N1Cc2[nH]nc(NC(=O)c3ccc(N4CCN(C)CC4)cc3)c2C1)c1ccccc1 | 122 | 12.4
58 | CC(C)(C)c1cc(C(C)(C)C)c(NC(=O)c2c[nH]c3ccccc3c2=O)cc1O | -31.6 | 7.39
59 | CCCCCCCCCCCC1=C(O)C(=O)C=C(O)C1=O [embelin] | 108 | -2.08
60 | CNC(=O)c1ccc(C)c(-n2c(C)cc(OCc3ccc(F)cc3F)c(Br)c2=O)c1 | 130 | -8.41
61 | CCN(CC)CCNC(=O)c1c(C)[nH]c(/C=C2\C(=O)Nc3ccc(F)cc32)c1C [Sunitinib-Malate-(Sutent)] | 182 | 90.8
62 | COCCCOc1cc(C[C@@H](C[C@H](N)[C@@H](O)C[C@H](C(=O)NCC(C)(C)C(N)=O)C(C)C)C(C)C)ccc1OC [Aliskiren-hemifumarate] | 126 | -8.59
63 | COc1cc(OC)c(NC(=O)Nc2cc(C)on2)cc1Cl | 114 | -5.98
64 | Oc1ccc([C@H]2COc3cc(O)ccc3C2)cc1 [equol] | 107 | -3.9
65 | COc1cc(N2CCC(N)CC2)ccc1Nc1ncc(Cl)c(-c2c[nH]c3ccccc23)n1 | 113 | -2.48
66 | COc1cc(Nc2ncc3c(n2)-c2ccc(Cl)cc2C(c2c(F)cccc2OC)=NC3)ccc1C(=O)O | 89.5 | 83
67 | COc1ccc(-c2ccc3ncc4c(c3c2)n(-c2ccc(N3CCNCC3)c(C(F)(F)F)c2)c(=O)n4C)cn1 | 66.3 | -7.6
68 | Oc1ccc(-c2nc(-c3ccc(F)cc3)c(-c3ccncc3)[nH]2)cc1 | 99.3 | -1.34
69 | CCOC(=O)[C@H](CCc1ccccc1)N[C@H]1CS[C@H](c2cccs2)CN(CC(=O)O)C1=O [temocapril-hcl] | 111 | 0.785
70 | CNS(=O)(=O)Cc1ccc2[nH]cc(CCN(C)C)c2c1 [Sumatriptan-succinate] | 99.3 | 1.57
71 | COc1cc(NC(=O)c2ccc(-c3ccc(Cl)cc3)o2)cc(OC)c1 | 115 | -1.97
72 | COc1ccc(CCc2nc3cc(-c4c(C)noc4C)ccc3n2C[C@H](C)N2CCOCC2)cc1Cl | 144 | 2.75
73 | O=C1c2ccc(Nc3ccc(F)cc3F)cc2CCc2ccc(OC[C@H](O)CO)cc21 [skepinone-l] | 101 | -4.13
74 | Cc1ccc(Nc2nccc(N(C)c3ccc4c(C)n(C)nc4c3)n2)cc1S(N)(=O)=O [pazopanib] | 107 | 1.95
